TDP1 inh = blocks human tyrosyl-DNA phosphodiesterase 1; Q9NUW8; Potency, µM (series often up to 130 µM), inactives show at the highest dose activity change, negative = inhibition, usual class: inhibitors; AID 485290; recombinant TDP1, AlphaScreen DNA substrate cleavage; 0.28% of 350,000 active; note: % is set by controls: 0 for no effect and ±100 for the full control effect; nearly all actives have a fitted effect of over 40% in size
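Recombinant E. coli-expressed Tdp1 (1 nM) preincubated with compound 15 min at RT, then 5'-biotin/3'-phosphotyrosine-FITC DNA substrate (15 nM) added for 5 min. AlphaScreen beads (10 ug/ml) added, 10 min RT; tyrosine-FITC cleavage read as signal loss.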
FEN1 inh-1 = human FEN1 inhibition; P39748; 0.35% of 390,000 active; Potency, µM (doses to about 114 µM), without a hit: at the highest dose activity change, negative = inhibition, hits mostly inhibitors; Recombinant FEN1 flap cleavage, fluorescence, 15 min; note: % is set by controls: 0 for no effect and ±100 for the full control effect; nearly all actives have a fitted effect of over 65% in size
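Enzyme 10 nM, 15 min RT preincubation with compound; start with substrate 50 nM final; reads at 0 and 15 min; qHTS titration, four-parameter Hill fit.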
RECQ1 inh = blocks DNA unwinding by human RECQ1 | P46063 | RECQ1 DNA unwinding, red fluorescence kinetic read | Potency, µM (titrated, usually from 57.3 µM), for the others: at the highest dose activity, negative = inhibition, actives largely listed as inhibitors | 0.54% of 240,000 active;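 note: plate controls were vehicle for no effect and no enzyme for full effect; nearly all actives have a fitted effect of over 30% in size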
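RECQ1T1 50 nM; forked duplex (20 bp + 30-nt ss tails) 200 nM, ATP 2 mM final; pH 8.0, 2 mM MgCl2, 2.5 ug/ml poly(dI-dC); 15 min compound preincubation; discontinuous kinetic read over 2 h at RT.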
APE1 inh = inhibitors of human APE1 endonuclease | P27695 | recombinant APE1, TAMRA/BHQ-2 abasic DNA cleavage fluorescence | Potency, µM (highest dose often 65.8 µM), without a hit: top-dose activity change, negative = inhibition, hits mostly inhibitors | 0.35% of 350,000 active | AID 2517;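 note: plate controls were vehicle for no effect and reference inhibitor for full effect; nearly all actives have a fitted effect of over 55% in size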
Target sequence (P27695 whole entry, looked up): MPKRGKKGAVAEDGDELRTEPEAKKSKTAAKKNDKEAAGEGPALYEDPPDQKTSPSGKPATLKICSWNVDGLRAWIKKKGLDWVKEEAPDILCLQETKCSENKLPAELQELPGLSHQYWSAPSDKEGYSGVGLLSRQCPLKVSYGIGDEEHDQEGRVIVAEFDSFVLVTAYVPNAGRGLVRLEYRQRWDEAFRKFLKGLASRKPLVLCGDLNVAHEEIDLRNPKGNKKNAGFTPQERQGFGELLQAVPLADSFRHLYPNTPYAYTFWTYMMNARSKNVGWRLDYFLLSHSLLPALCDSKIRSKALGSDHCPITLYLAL
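Substrate: short duplex with […] THF abasic site, 5'-TAMRA and 3'-BHQ-2, 50 nM final. APE1 at 0.75 nM, preincubated 15 min RT with compound. Fluorescence increase from first to third read measured activity.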
BLM helicase inh = inhibitors of human Bloom syndrome helicase BLM; recombinant BLM DNA unwinding, fluorescence dequenching; Potency, µM (series often up to 56.1 µM), inactives show top-dose activity change, negative = inhibition, most hits filed as inhibitors; P54132; 0.2% of 350,000 active;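 note: plate controls were vehicle for no effect and no enzyme for full effect; nearly all actives have a fitted effect of over 35% in size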
FEN1 inh-2 = FEN1 inhibition, cherry-pick retest; FEN1 flap cleavage, TAMRA/BHQ2 fluorogenic DNA substrate; shares compounds with FEN1 inh-1; 79% of 880 active; AID 720498; Potency, µM, actives largely listed as inhibitors; note: nearly all actives have a fitted effect of over 60% in size
* hit, by the source's call; [ ] = dose if it differs, or a comment. Compounds with a hit are over-represented: about 0.92% of the library has one in this group of screens. Calls come from the whole dose curve; as a rule, active = well fitted curve in the direction sought with a large enough effect; inconclusive = small, poorly fitted or top-dose-only effect, or another doubt; inactive = no such curve, though single readings can be large; an effect the other way counts as inactive or inconclusive. Potency is the fitted concentration of half-maximal effect.

For NC(=O)c1ccc(N=Cc2ccc([N+](=O)[O-])s2)cc1 the results were TDP1 inh 0%, FEN1 inh-1 inconclusive, RECQ1 inh inconclusive, APE1 inh inconclusive, BLM helicase inh -3% and FEN1 inh-2 6.7*.
C[C@@H]1O[C@@H](OC[C@@H]2O[C@H](Oc3c(-c4ccc(O)cc4)oc4cc(O)cc(O)c4c3=O)[C@@H](O)[C@H](O)[C@H]2O)[C@H](O)[C@H](O)[C@H]1O was read as TDP1 inh 6%, FEN1 inh-1 -11% and APE1 inh 6%.
Cc1ccc(C)c(NC(=O)CSc2ccc3nc(-c4ccccc4)cn3n2)c1 was read as TDP1 inh 3%, FEN1 inh-1 14% and BLM helicase inh -19%.
COc1cc(C2c3c([nH]c(=O)[nH]c3=O)Nc3ccc4ccccc4c32)cc(OC)c1OC (configuration not stated) was read as FEN1 inh-1 28µM*, RECQ1 inh inactive, APE1 inh -7%, BLM helicase inh 25µM* and FEN1 inh-2 30*.
For COc1ccc(Cn2c(-c3ccco3)nc3c(c(=O)c4ccccc4n3C)c2=O)cc1 the results were TDP1 inh -4%, FEN1 inh-1 22µM*, RECQ1 inh -1%, APE1 inh -6%, BLM helicase inh -1% and FEN1 inh-2 30*.
Screening CC(=O)c1ccc(NC(=O)CN2C(=O)CCc3cc(S(=O)(=O)N4CCC(C)CC4)ccc32)cc1 returned FEN1 inh-1 -7% and BLM helicase inh -9%.
O=C(COC(=O)c1ccc([N+](=O)[O-])o1)NC1CCCc2ccccc21 (configuration not stated) was read as TDP1 inh -3%, FEN1 inh-1 inconclusive, APE1 inh -31% and FEN1 inh-2 24*.
`CCS(=O)(=O)N1CCc2cc(C(=O)N3CCN(c4cccc(C(F)(F)F)c4)CC3)ccc21` gave TDP1 inh 14%, FEN1 inh-1 -3% and BLM helicase inh -1%.
Screening O=C(Nc1cccc([N+](=O)[O-])c1)c1cccc(C(=O)Nc2cccc([N+](=O)[O-])c2)c1 returned TDP1 inh 0%, FEN1 inh-1 -20%, RECQ1 inh -4%, APE1 inh inconclusive and BLM helicase inh inconclusive.
Screening CN1/C(=C\C=C2/C(=O)Oc3ccccc3C2=O)C(C)(C)c2ccccc21 returned TDP1 inh 3%, FEN1 inh-1 35µM*, RECQ1 inh -7%, APE1 inh -4% and FEN1 inh-2 19*.
Cc1cc(C)n2nc(C(=O)N/N=C/c3c4ccccc4cc4ccccc34)nc2n1 was read as FEN1 inh-1 45µM*, RECQ1 inh -13%, APE1 inh -3%, BLM helicase inh inconclusive and FEN1 inh-2 inconclusive.
`Cc1nc(-c2ccc(S(=O)(=O)Nc3ccc(C)c(C)c3)s2)cs1` gave TDP1 inh 1%.
Oc1ccc(Nc2nc(N3CCCC3)c3ccccc3n2)cc1 was read as TDP1 inh 7%, FEN1 inh-1 50µM*, RECQ1 inh inconclusive, APE1 inh -8%, BLM helicase inh -2% and FEN1 inh-2 34*.
For COc1cc(/C=C2\SC(=S)N(C(Cc3ccccc3)C(=O)O)C2=O)ccc1O (configuration not stated) the results were TDP1 inh 3%, FEN1 inh-1 inconclusive, RECQ1 inh 25µM*, APE1 inh inconclusive, BLM helicase inh -20% and FEN1 inh-2 inconclusive.
`C=CCn1c(SCC#N)nc2ccc(Cl)cc2c1=O` gave TDP1 inh 0% and FEN1 inh-1 -10%.
Screening COc1ccc(C(=O)Nc2ccccc2C(=O)Nc2cccnc2)cc1 returned FEN1 inh-1 -15%, APE1 inh 19%[12.4 µM] and BLM helicase inh 0%.
CN(Cc1cccs1)c1ncnc2ccc(-c3ccc4cnn(C)c4c3)cc12 was read as FEN1 inh-2 34*.
For CC(=O)Nc1ccc2nc3c(=O)[nH]c(=O)[nH]c3nc2c1 the results were TDP1 inh inconclusive, FEN1 inh-1 28µM*, BLM helicase inh 11µM* and FEN1 inh-2 38*.
CCC(=O)NC(c1cc(Cl)c2cccnc2c1O)c1cccn1C (configuration not stated) was read as TDP1 inh 2%.
Screening CN1C(=CC=C2C=C(I)C(=O)C(I)=C2)C(C)(C)c2ccccc21 returned TDP1 inh 10%, FEN1 inh-1 32µM*, RECQ1 inh 0.63µM*, APE1 inh -1%, BLM helicase inh 28µM* and FEN1 inh-2 85*.
Cc1cc(C)cc(N=Cc2ccc([N+](=O)[O-])s2)c1 was read as TDP1 inh 0%, FEN1 inh-1 inconclusive, RECQ1 inh 0%, APE1 inh 9%, BLM helicase inh -4% and FEN1 inh-2 5.4*.
`COc1ccc2c(c1)OC(=O)CC2c1ccccc1OC` (configuration not stated) gave TDP1 inh -3%[56.1 µM], FEN1 inh-1 11%, RECQ1 inh inactive, APE1 inh 0% and BLM helicase inh -6%[75.6 µM].
Screening Nc1c2c(=O)oc(-c3ccccc3)cc2nn1-c1ccccc1 returned TDP1 inh 1%, FEN1 inh-1 -23%, RECQ1 inh -8%, APE1 inh -7% and BLM helicase inh -7%.
For N#Cc1c(-c2ccc([N+](=O)[O-])cc2)no[n+]1[O-] the results were APE1 inh 7%.
`O=C1N=c2ccccc2=C1c1sc(Nc2ccc(O)cc2)nc1O` gave TDP1 inh -1%, FEN1 inh-1 inconclusive, RECQ1 inh -28%, APE1 inh inconclusive, BLM helicase inh inconclusive and FEN1 inh-2 76*.
For CCN(CC)CCCNc1nc2ccccc2c2nc(-c3ccncc3)nn12 the results were FEN1 inh-1 45µM*, APE1 inh -16%, BLM helicase inh 209% and FEN1 inh-2 21*.
For COC(=O)c1cc2c(-c3ccccc3)c(C)c3ccccn3c-2c1C(=O)OC the results were TDP1 inh 12%, FEN1 inh-1 inconclusive, RECQ1 inh -27%, APE1 inh -6%, BLM helicase inh -15% and FEN1 inh-2 85*.
C/C(=N\NC(=O)c1ccncc1)c1ccc(N2CCOCC2)cc1 was read as TDP1 inh 0%, FEN1 inh-1 15% and APE1 inh 0%.
`CCOC(=O)c1sc(NC(=O)C2CC2)nc1C` gave TDP1 inh 3%, FEN1 inh-1 37%, RECQ1 inh -9%, APE1 inh 11% and BLM helicase inh 2%.
